A short description of experiment [1]: P. berghei load reduction in hepatocytes – cell-based, HepG2, luciferase luminescence, HepG2 viability, primary screen (AID 624349; in the data active = parasite load remaining mostly below about 12%, no sharp cut-off; inactive = mostly above about 10%;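 also: 100% = mean of DMSO negative control wells on the same plate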). As to conditions: P. berghei liver stage in HepG2, luciferase luminescence, concentration not given here; parasite load remaining: stronger effect = lower value; viability: measured here: HepG2 viability without parasites.
Experiment [2] can be described thus: signal quenchers or enhancers, Cy5 substrate/SSB – biochemical, NIH Clinical Collection, E. coli SSB, artefact control for HCV NS3 helicase inhibitor project (AID 743268; call rule not given here). The note with it: Cy5-oligo bound E. coli SSB, fluorescence interference.
Experiment [3] deals with Hepatitis C virus NS3 helicase. The experiment in a line: blockers of NS3h binding to DNA – biochemical, fluorescence polarization, NIH Clinical Collection, primary screen (AID 743270; call rule not given here). As to conditions: NS3 helicase binding to Cy5-dT15 DNA, stronger effect = higher value, concentration not given here.
Experiment [4] addresses Single-stranded DNA-binding protein (Escherichia coli (strain K12)) (UniProt P0AGE0). The experiment in a line: SSB-ssDNA binding inhibitors – biochemical, fluorescence polarization, NIH Clinical Collection, counter-screen for HCV NS3 helicase inhibitor project (AID 743271; in the data active = inhibition above about 28%). As to conditions: E. coli SSB-DNA binding, stronger effect = higher value, concentration not given here. (Polarisation of emitted light reports the rotation of a fluorescent probe.)

Experiment [5] is described as follows: compounds distorting NS3 helicase fluorescence signal – biochemical, NIH Clinical Collection, artefact control for HCV NS3 helicase inhibitor project (AID 743272; call rule not given here;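 also: HCV NS3 helicase with a Cy5 labelled single stranded DNA probe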). As to conditions: fluorescence interference counterscreen, HCV NS3 helicase assay; stronger effect = lower value.
Experiment [6] can be described thus: modulation of C. elegans fzo-1 (AID 1259413; call rule not given here;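 also: fzo-1 mutant C. elegans worms in liquid wells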). As to conditions: C. elegans fzo-1 modulator screen, mean read-out; stronger effect = higher value.
Experiment [7] is described as follows: EMT-state selective cytotoxicity in co-culture – imaging, PC-3E GFP, TEM4-18 mCherry, primary screen (AID 1345086;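 active = compounds killing one labelled cell type while sparing the other, by normalised counts and ratio limits, not self-fluorescent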;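 as to all read-outs here: cells exposed to compound for 72 h before imaging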;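 as to red/green cell ratio (normalised): normalised mesenchymal count divided by normalised epithelial count so high means epithelial killing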). As to conditions: PC-3E GFP / TEM4-18 mCherry co-culture, imaging cell counts, at 1 µM; for red/green cell ratio (normalised): actives lie on both sides, counts scaled to control wells, 1 = unselective.
Experiment [8] in a line: viability loss with induced miR-34 in A549 – imaging, A549 dox-inducible miR-34, nuclei and caspase counts, primary screen (AID 1347080;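 active = compounds whose cell count with miR-34 switched on is under 0.7 times the count with it off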). As to conditions: A549 miR-34 inducible, Hoechst nuclei count, 48 h.
The next experiment relates to F380Y. The experiment in a line: BK channel mutant inhibitors and activators – cell-based, U2OS BacMam, thallium flux, beta subunits, selectivity assay, profiling panel (AID 1259406).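 Also: initial slope of Thallos dye fluorescence rise after thallium is added; log ratio against the mean of 0.3% DMSO vehicle wells on the same plate.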 The note with it: U2OS BacMam BK variants, at 30 µM.
The test system of another experiment is F380Y/beta1. The experiment is described as above. The note with it: U2OS BacMam BK variants, at 30 µM.
The subject of the next experiment is F380Y/beta2Delta. The experiment is described as above. The note with it: U2OS BacMam BK variants, at 30 µM.
Another experiment concerns F380Y/beta4. Described as above. As to conditions: U2OS BacMam BK variants, at 30 µM.
Experiment [9] concerns the target Calcium-activated potassium channel subunit alpha-1 (Homo sapiens) + Leucine-rich repeat-containing protein 26 (Homo sapiens) (UniProt Q12791+Q2I0M4). The experiment is described as above. The note with it: U2OS BacMam BK variants, F380Y/Slo1WT/gamma1, at 30 µM.
Another experiment concerns R275C. Described as above. The note with it: U2OS BacMam BK variants, at 30 µM.
The next experiment has as its system R275C/beta1. Described as above. As to conditions: U2OS BacMam BK variants, at 30 µM.
The next experiment deals with R275C/beta2Delta. Described as above. As to conditions: U2OS BacMam BK variants, at 30 µM.
In another experiment the test system is R275C/beta4. The experiment is described as above. As to conditions: U2OS BacMam BK variants, at 30 µM.
A further experiment concerns R275C/Slo1WT/beta2. The experiment is described as above. The note with it: U2OS BacMam BK variants, at 30 µM.
Experiment [10] is described as follows: MELAS cybrid and Rieske KO viability enhancers – cell-based, MELAS cybrids, Rieske KO mouse fibroblasts, CellTiter-Glo, primary screen (AID 1508586;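 active = mean z-score across replicates of 1.96 or higher in either the MELAS or the Rieske mutant cell line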;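 also: z relative to plate mean and SD of compound and empty wells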). As to conditions: low glucose.
The mark [11] stands for this setting: measured here: epithelial PC-3E GFP cell survival.
Setting [12] is: measured here: mesenchymal TEM4-18 mCherry cell survival.
Where [13] appears, read: stronger effect = lower value, cell number ratio, induced over uninduced.
Setting [14] is: measured here: relative caspase fold change +Dox/-Dox.
Setting [15] is: measured here: total cells with miR-34 induction, stronger effect = lower value.
Where [16] appears, read: measured here: total cells without miR-34 induction.
[17] abbreviates: MELAS cybrid survival, CellTiter-Glo 48 h, stronger effect = higher value.
The mark [18] stands for this setting: Rieske KO mouse fibroblast survival, CellTiter-Glo 72 h.

The results in this text go back to PubChem BioAssay.

One may read the viability as a read-out of living cells in per cent, often relative to untreated cells. In general, inhibition refers to the drop in the measured response relative to a control, in per cent.

Several values for one entry are separate records, joined by “and”; a condition that tells them apart may be missing. Equal entries are not always repeated. Activity calls are given as the source filed them.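 The calls were made as follows, unless noted: active = thallium flux through the channel raised or lowered by more than 3 SD from vehicle-only wells, actives on both sides; inactive = the rest.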

Calcium-activated potassium channel subunit alpha-1 (Homo sapiens) + Leucine-rich repeat-containing protein 26 (Homo sapiens), sequence (Q2I0M4 whole entry, looked up, one chain of several): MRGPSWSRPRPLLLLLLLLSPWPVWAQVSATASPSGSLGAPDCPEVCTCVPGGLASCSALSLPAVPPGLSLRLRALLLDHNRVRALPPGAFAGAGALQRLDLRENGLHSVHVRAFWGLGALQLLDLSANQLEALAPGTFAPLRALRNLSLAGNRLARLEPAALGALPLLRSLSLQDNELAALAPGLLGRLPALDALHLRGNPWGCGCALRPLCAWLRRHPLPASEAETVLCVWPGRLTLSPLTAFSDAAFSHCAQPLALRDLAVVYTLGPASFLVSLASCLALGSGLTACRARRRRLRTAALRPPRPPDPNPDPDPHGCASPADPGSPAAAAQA

Consider `C[C@H]1O[C@H](O[C@H]2[C@H](O)[C@@H](O)[C@@H](O[C@H]3[C@H](O)[C@@H](O)C(O)O[C@@H]3CO)O[C@@H]2CO)[C@H](O)[C@@H](O)[C@@H]1N[C@H]1C=C(CO)[C@@H](O)[C@H](O)[C@H]1O` (some centres undefined), for which, in experiment [1], the parasite load remaining is 61.3% (inactive) and 108% (inactive). Also, the viability in experiment [1] is 104% and 111%. Besides, the fluorescence ratio in [2] was 1.08 (inactive); in experiment [5], 1.03 (inactive). Moreover, the inhibition is 4.36% (inactive) in experiment [3] and 0.67% (inactive) in experiment [4]. In addition, the mean signal in experiment [6] is 228 (inactive). Moreover, in experiment [7], the red/green cell ratio (normalised) is 0.91 (inactive). Besides, the values for the normalised cell number in experiment [7] (setting [11]) and in [7] (setting [12]) were 1.1 and 1, respectively. Further, the fold change was 0.866 (inactive) in experiment [8] (setting [13]) and 4.27 in [8] (setting [14]). Also, the cell count in experiment [8] (setting [15]) came out at 10500; in experiment [8] (setting [16]), 12200. Moreover, the log fold change Tl+ flux was -0.0255 (inactive) with F380Y; 0.0224 (inactive) in the experiment on F380Y/beta1; 0.0097 (inactive) with F380Y/beta2Delta; 0.039 (inactive) with F380Y/beta4; 0.00221 (inactive) in experiment [9]; -0.0575 (inactive) with R275C. Besides, the log fold change Tl+ flux is -0.00956 (inactive) in the experiment on R275C/beta1, -0.0417 (inactive) in the experiment on R275C/beta2Delta, -0.0364 (inactive) in the experiment with R275C/beta4 and -0.0206 (inactive) in the experiment on R275C/Slo1WT/beta2.

Turning to `CCOC(=O)c1ccc(OC(=O)CCCCCN=C(N)N)cc1`, the parasite load remaining in [1] was 117% (inactive) and 36.3% (inactive). The viability in experiment [1] was 77.4% and 88.1%. The results for the fluorescence ratio in experiment [2] and in [5] were 1.04 (inactive) and 0.95 (inactive), respectively. Moreover, the results for the inhibition in experiment [3] and in [4] were 0.4% (inactive) and -1.64% (inactive), respectively. Besides, in [6], the mean signal was 243 (inactive). Further, the z-score was -0.35 (inactive) and 0.272 (inactive) in experiment [10] (setting [17]); 0.185 and -0.0147 in [10] (setting [18]). For the same compound, the log fold change Tl+ flux was -0.0684 (inactive) with F380Y; -0.00638 (inactive) in the experiment on F380Y/beta1; -0.0274 (inactive) with F380Y/beta2Delta; -0.0274 (inactive) in the experiment with F380Y/beta4; 0.00659 (inactive) in [9]; -0.063 (inactive) in the experiment on R275C. The log fold change Tl+ flux was -0.0293 (inactive) in the experiment on R275C/beta1, -0.0476 (inactive) in the experiment on R275C/beta2Delta, -0.00905 (inactive) in the experiment on R275C/beta4 and -0.0477 (inactive) in the experiment on R275C/Slo1WT/beta2.

Take `C/C(=C\C(=O)OCCCCCCCCC(=O)O)C[C@@H]1OC[C@H](C[C@@H]2O[C@H]2[C@@H](C)[C@H](C)O)[C@@H](O)[C@H]1O`: in experiment [1], the parasite load remaining is 65% (inactive). Moreover, the viability in experiment [1] is 116%. Moreover, the values for the fluorescence ratio in experiment [2] and in experiment [5] were 1.04 (inactive) and 1.03 (inactive), respectively. Further, the inhibition was -4.09% (inactive) in experiment [3] and -5.05% (inactive) in [4]. Further, the mean signal in experiment [6] is 235 (inactive). Moreover, the red/green cell ratio (normalised) in experiment [7] was 1 (inactive). Besides, the normalised cell number in experiment [7] (setting [11]) and in [7] (setting [12]) was 1.08 each time. In addition, the fold change in [8] (setting [13]) was 0.967 (inactive); in experiment [8] (setting [14]) it was 0.766. The cell count worked out at 7890 in [8] (setting [15]) and 8160 in experiment [8] (setting [16]). Also, the figures for the z-score in experiment [10] (setting [17]) and in [10] (setting [18]) were -3.53 (inactive) and -3.7, respectively. Moreover, the log fold change Tl+ flux is 0.0421 (inactive) with F380Y; -0.0188 (inactive) in the experiment with F380Y/beta1; 0.0619 (inactive) in the experiment with F380Y/beta2Delta; 0.0116 (inactive) with F380Y/beta4; 0.0402 (inactive) in experiment [9]; -0.0142 (inactive) in the experiment with R275C. For the same compound, the log fold change Tl+ flux in the experiment on R275C/beta1 is -0.0156 (inactive); in the experiment with R275C/beta2Delta, -0.0137 (inactive); with R275C/beta4 it was 0.0262 (inactive); in the experiment on R275C/Slo1WT/beta2, -0.00127 (inactive).
